The source made the active and inactive calls.
Assays:
[1] = test system: Plasmodium falciparum Sir2 (PF13_0152, Sir2A); experiment: pfSir2 binders on small-molecule microarrays, primary screen, biochemical, small-molecule microarray, 635 nm fluorescence (AID 1098); settings: small-molecule microarray binding, fluorescence 635 nm; higher = more signal;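 also: score merges spot fluorescence intensity with its signal-to-noise ratio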
[2] = small-molecule microarray binders of probe aDKK1, primary screen, biochemical, biotinylated probe, 635/667 nm fluorescence (AID 1099); settings: higher = more signal;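 also: score merges 667nm spot fluorescence with signal to noise across triplicate slides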
[3] = small-molecule microarray binders of probe aCHRDL2, primary screen, biochemical, biotinylated probe, 635/667 nm fluorescence (AID 1100); settings: higher = more signal
[4] = splicing luciferase reporter signal modulators, primary screen, spliceosome inhibition project, cell-based, HEK293, splice +/- reporter (AID 1101); settings: luminescence, 24 h, higher = more signal, called active from +8 up or from −8 down;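 also: HEK293 cells carrying a splicing-competent luciferase reporter gene; test concentration not given here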
[5] = biological target: Fibroblast growth factor 10 (Homo sapiens) (UniProt O15520); experiment: FGF10 binders on small-molecule microarrays, primary screen, biochemical, small-molecule microarray, 635 nm fluorescence (AID 1102); settings: FGF10 binding, fluorescence 635 nm, higher = more signal
[6] = test system: glycogen synthase kinase-3 (GSK3A per assay name; protocol says GSK3B); experiment: GSK3 binders on small-molecule microarrays, primary screen, biochemical, small-molecule microarray, 635 nm fluorescence, GSK3A (AID 1103); settings: small-molecule microarray binding, fluorescence 635 nm; higher = more signal; also: the record names both GSK3A and GSK3B
[7] = biological target: Epidermal growth factor receptor (Homo sapiens) (UniProt P00533); experiment: EGFR binders on small-molecule microarrays, primary screen, biochemical, small-molecule microarray, 635 nm fluorescence (AID 1104); settings: EGFR binding, higher = more signal;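 also: score merges 667 nm emission intensity with spot signal to noise over triplicate slides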
[8] = biological target: Follistatin-related protein 3 (Homo sapiens) (UniProt O95633); experiment: FSTL3 binders on small-molecule microarrays, primary screen, biochemical, small-molecule microarray, 635 nm fluorescence (AID 1105); settings: FSTL3 binding, higher = more signal;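 also: score merges emission near 667 nm and signal to noise per printed spot across three slides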
[9] = biological target: Dickkopf-related protein 1 (Homo sapiens) (UniProt O94907); experiment: DKK1 binders on small-molecule microarrays, primary screen, biochemical, small-molecule microarray, 635 nm fluorescence scan (AID 1106); settings: DKK1 binding, higher = more signal;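 also: score merges emission near 667 nm with signal to noise over three replicate slides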
[10] = test system: Inhibin beta A chain (activin A); experiment: INHBA (activin A) binders on microarrays, primary screen, biochemical, small-molecule microarray, 635 nm fluorescence scan (AID 1107); settings: small-molecule microarray binding, higher = more signal;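 also: mouse activin A protein probed at 4.33 µg/mL on printed slides; score merges bound-protein fluorescence near 667 nm with spot signal-to-noise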
[11] = test system: Human papillomavirus type 1a protein E7 (residues 44-93); experiment: HPV1a E7 fragment binders on microarrays, primary screen, biochemical, small-molecule microarray, residues 44-93, 635 nm fluorescence (AID 1108); settings: small-molecule microarray binding, fluorescence 635 nm; higher = more signal;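 also: E7 fragment applied at 1 µg/mL in TBST for 1 h at 4 C; score combines spot fluorescence with its signal to noise ratio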
[12] = modulators of HCV replicon luciferase signal, primary screen, HCV replication inhibitor project, Huh7 cells, luciferase reporter (AID 1109); settings: 48 h, higher = more signal;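 also: huh7 hepatoma cells harbouring a luciferase neomycin HCV replicon reporter; luciferase luminescence as measure of HCV replicon replication; test concentration not given here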
[13] = biological target: Left-right determination factor 2 (Homo sapiens) (UniProt O00292); experiment: LEFTY2 binders on small-molecule microarrays, primary screen, biochemical, small-molecule microarray, 635 nm fluorescence scan (AID 1110); settings: LEFTY2 binding, higher = more signal
[14] = biological target: Calmodulin-1 (Homo sapiens) (UniProt P0DP23); experiment: CALM1 binders on microarrays, EGTA buffer, profiling panel, biochemical, small-molecule microarray, Cy5-labelled CALM1 (AID 1111); settings: Cy5-CALM1 binding fluorescence, higher = more signal;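 also: labelled calmodulin applied in Tris saline Tween buffer holding calcium plus EGTA and DTT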
[15] = biological target: Calmodulin-1 (Homo sapiens) (UniProt P0DP23); experiment: calcium-bound CALM1 binders on microarrays, profiling panel, artefact control for SMM control-protein annotation, biochemical, small-molecule microarray, Cy5-labelled CALM1, plus calcium (AID 1112); settings: Cy5-CALM1 binding fluorescence, higher = more signal;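 also: score merges spot fluorescence with signal to noise from triplicate slides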
[16] = small-molecule microarray binders of probe aWnt5a, primary screen, biochemical, biotinylated probe, 635/667 nm fluorescence (AID 1113); settings: higher = more signal;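 also: score merges 667 nm fluorescence intensity with signal-to-noise per printed feature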
[17] = small-molecule microarray binders of probe aShh, primary screen, biochemical, biotinylated probe, 635/667 nm fluorescence (AID 1114); settings: higher = more signal;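 also: probe is biotin-labelled aShh protein from a stem cell growth factor screen; measures binding of labelled protein to compounds printed on the slide; score merges feature fluorescence at 667 nm with signal-to-noise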
[18] = small-molecule microarray binders of probe aNog, primary screen, biochemical, biotinylated probe, 635/667 nm fluorescence (AID 1115); settings: higher = more signal;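 also: probe is biotinylated aNog protein used at 0.15 µg/mL for 1 h at 4 C; z-score combines 667 nm fluorescence of each spot with its signal to noise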
[19] = biological target: Torsin-1A-interacting protein 1 (Homo sapiens) (UniProt Q5JTV8); experiment: LAP1 binders from COS7 cell lysate, primary screen, small-molecule microarray, 635/667 nm fluorescence (AID 1116); settings: COS7-hLAP1 lysate binding, 635 nm fluorescence, higher = more signal
[20] = biological target: Alpha-bungarotoxin (Bungarus multicinctus) (UniProt P60615); experiment: alpha-bungarotoxin binders on microarray, profiling panel, artefact control for SMM control protein annotation, biochemical, small-molecule microarray, Alexa647 label, 635/667 nm fluorescence (AID 1117); settings: alpha-BTX-A647 binding fluorescence, higher = more signal
Chain of Alpha-bungarotoxin (Bungarus multicinctus) (P60615 whole entry, looked up): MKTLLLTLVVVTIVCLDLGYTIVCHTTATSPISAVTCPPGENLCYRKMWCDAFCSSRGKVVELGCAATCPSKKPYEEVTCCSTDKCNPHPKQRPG

Chain of Dickkopf-related protein 1 (Homo sapiens) (O94907 whole entry, looked up): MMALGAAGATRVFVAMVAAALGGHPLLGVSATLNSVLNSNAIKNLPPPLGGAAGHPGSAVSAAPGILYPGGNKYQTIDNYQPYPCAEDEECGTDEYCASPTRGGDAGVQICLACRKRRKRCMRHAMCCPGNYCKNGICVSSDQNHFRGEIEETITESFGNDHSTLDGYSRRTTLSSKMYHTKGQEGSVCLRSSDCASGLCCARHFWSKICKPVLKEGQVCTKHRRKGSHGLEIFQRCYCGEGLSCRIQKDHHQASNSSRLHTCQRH
Chain of Epidermal growth factor receptor (Homo sapiens) (P00533 whole entry, looked up): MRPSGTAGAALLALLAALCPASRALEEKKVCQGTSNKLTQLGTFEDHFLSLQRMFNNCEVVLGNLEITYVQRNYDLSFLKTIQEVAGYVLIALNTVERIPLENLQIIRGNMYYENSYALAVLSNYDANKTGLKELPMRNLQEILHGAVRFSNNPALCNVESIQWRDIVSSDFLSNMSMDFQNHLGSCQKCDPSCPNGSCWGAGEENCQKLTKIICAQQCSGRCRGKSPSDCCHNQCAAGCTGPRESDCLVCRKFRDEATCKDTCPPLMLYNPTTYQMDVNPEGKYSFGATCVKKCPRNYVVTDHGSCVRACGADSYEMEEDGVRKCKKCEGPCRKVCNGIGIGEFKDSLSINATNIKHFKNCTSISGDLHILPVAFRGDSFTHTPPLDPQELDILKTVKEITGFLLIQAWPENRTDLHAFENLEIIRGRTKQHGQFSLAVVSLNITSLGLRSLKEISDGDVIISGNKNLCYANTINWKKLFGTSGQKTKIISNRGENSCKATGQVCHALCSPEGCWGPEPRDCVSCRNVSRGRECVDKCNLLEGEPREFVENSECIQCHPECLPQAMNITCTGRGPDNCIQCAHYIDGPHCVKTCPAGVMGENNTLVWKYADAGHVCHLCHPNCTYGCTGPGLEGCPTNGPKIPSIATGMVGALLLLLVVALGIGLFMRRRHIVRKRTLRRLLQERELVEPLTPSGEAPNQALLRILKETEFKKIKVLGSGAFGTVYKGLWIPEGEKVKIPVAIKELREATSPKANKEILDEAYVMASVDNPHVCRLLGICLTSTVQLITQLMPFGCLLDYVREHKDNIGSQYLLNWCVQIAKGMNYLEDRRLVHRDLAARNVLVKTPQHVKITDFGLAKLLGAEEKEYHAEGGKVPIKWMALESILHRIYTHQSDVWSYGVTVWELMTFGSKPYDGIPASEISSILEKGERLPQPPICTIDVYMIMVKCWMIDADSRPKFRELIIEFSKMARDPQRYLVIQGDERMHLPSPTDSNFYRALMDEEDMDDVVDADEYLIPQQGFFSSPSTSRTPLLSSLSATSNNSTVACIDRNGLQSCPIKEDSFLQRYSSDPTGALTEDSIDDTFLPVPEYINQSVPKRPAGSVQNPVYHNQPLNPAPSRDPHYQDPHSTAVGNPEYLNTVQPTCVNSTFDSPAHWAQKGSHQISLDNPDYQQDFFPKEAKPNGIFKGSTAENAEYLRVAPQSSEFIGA
Chain of Left-right determination factor 2 (Homo sapiens) (O00292 whole entry, looked up): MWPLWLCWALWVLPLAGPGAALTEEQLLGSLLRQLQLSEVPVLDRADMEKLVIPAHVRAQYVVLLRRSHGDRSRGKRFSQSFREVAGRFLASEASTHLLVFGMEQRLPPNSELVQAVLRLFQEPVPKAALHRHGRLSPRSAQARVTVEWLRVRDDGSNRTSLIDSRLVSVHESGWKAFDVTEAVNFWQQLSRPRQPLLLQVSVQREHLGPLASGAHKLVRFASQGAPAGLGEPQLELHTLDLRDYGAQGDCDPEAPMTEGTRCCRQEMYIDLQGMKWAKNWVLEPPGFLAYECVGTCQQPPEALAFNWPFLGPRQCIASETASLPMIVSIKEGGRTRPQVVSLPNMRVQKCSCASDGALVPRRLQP
Chain of Follistatin-related protein 3 (Homo sapiens) (O95633 whole entry, looked up): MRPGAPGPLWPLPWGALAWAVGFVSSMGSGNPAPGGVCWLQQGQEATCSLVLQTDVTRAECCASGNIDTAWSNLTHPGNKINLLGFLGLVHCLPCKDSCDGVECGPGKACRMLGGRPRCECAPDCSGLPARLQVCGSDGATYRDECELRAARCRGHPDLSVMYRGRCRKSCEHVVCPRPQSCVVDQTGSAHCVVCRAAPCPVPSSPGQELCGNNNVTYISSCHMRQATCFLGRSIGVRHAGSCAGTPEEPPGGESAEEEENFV
Chain of Torsin-1A-interacting protein 1 (Homo sapiens) (Q5JTV8 whole entry, looked up): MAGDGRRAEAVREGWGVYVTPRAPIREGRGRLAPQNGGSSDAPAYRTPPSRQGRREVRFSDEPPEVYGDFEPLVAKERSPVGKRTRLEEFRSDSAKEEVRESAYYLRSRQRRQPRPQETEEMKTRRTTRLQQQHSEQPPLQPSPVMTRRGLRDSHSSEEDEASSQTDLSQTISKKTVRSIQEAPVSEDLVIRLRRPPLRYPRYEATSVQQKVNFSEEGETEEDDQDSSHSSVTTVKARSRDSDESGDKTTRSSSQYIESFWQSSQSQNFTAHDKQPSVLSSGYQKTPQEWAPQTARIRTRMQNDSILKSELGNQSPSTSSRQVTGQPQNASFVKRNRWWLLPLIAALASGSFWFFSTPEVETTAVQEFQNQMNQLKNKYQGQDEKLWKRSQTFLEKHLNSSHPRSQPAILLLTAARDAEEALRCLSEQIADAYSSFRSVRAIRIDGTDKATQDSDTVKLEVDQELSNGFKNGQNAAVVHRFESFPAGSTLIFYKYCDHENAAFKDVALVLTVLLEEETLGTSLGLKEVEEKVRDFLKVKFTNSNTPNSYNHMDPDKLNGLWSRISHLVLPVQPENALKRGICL
Chain of Fibroblast growth factor 10 (Homo sapiens) (O15520 whole entry, looked up): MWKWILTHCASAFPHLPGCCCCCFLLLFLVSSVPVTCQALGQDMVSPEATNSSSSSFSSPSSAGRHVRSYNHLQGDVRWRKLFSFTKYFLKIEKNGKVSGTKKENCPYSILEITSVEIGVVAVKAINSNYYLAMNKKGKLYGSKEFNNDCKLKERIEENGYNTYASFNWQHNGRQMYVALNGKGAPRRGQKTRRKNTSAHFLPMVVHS

| Compound | composite z-score [1] | composite z-score [2] | composite z-score [3] | z-score [4] | composite z-score [5] | composite z-score [6] | composite z-score [7] | composite z-score [8] | composite z-score [9] | composite z-score [10] | composite z-score [11] | z-score [12] | composite z-score [13] | composite z-score [14] | composite z-score [15] | composite z-score [16] | composite z-score [17] | composite z-score [18] | composite z-score [19] | composite z-score [20] |
| --- | --- | --- | --- | --- | --- | --- | --- | --- | --- | --- | --- | --- | --- | --- | --- | --- | --- | --- | --- | --- |
| O=C1C2=CC[C@H]3C(=O)N(Cc4ccccc4)C(=O)[C@H]3[C@H]2[C@H](O)[C@@H]2O[C@H]12 | 1.47 | -0.211 | -0.417 | 6.91 (inactive) | 0.0121 | -0.569 | 0.41 | -0.1 | 0.245 | -0.0664 | -0.695 | -5.09 | 0.101 | -0.476 | -0.65 | -0.129 | -0.0553 | -0.158 | 0.237 | 0.0012 |
| CC(C)C(=O)N[C@H]1CCCN1C(=O)C=Cc1ccccc1 | 0.0571 | -0.0477 | -0.43 | 0.539 (inactive) | 1.07 | 0.823 | 0.43 | 0.722 | 0.634 | 0.0551 | 0.531 | -0.206 | 0.681 | -0.266 | -0.306 | 0.0495 | 0.3 | 0.254 | 0.289 | 0.0359 |
| CC(=O)OC[C@H]1O[C@H](CC=NOC[C@@H](O)[C@H]2O[C@@H]3OC(C)(C)O[C@@H]3[C@H]2O)C=C[C@@H]1OC(C)=O | 0.8 | -0.0771 | -0.351 | -0.136 (inactive) | 0.771 | 0.529 | 0.317 | 0.451 | 0.375 | -0.115 | 0.836 | -0.041 | 0.439 | 0.699 | 0.249 | -0.0735 | 0.179 | -0.189 | 0.51 | 1.32 |
| C=CC[C@@H]1C=C[C@H](ON=CC[C@@H]2C=C[C@H](OC(C)=O)[C@@H](COC(C)=O)O2)[C@@H](CO)O1 | 1.01 | 0.182 | -0.293 | 0.743 (inactive) | 0.262 | 0.765 | 0.661 | 1.17 | 0.764 | 0.211 | 1.25 | 0.563 | 0.514 | 0.501 | -0.0909 | 0.423 | 0.113 | -0.467 | 0.223 | 1.86 |
| CO[C@@H]1[C@H](O)CO[C@H]1C=Cc1ccccc1 | 1.55 | -0.261 | -0.41 | -0.0979 (inactive) | 0.961 | -0.135 | 0.0571 | 0.211 | 0.365 | 0.512 | 0.258 | -0.696 | 0.509 | -0.0028 | -0.144 | 0.0078 | -0.16 | -0.0563 | 0.0195 | 0.241 |
| CCOC(=O)[C@H](Cc1ccccc1)NC(=O)CCC1CC(OC(=O)NCc2ccc3c(c2)OCO3)CC2(CCCC(COC(=O)NCCOc3ccccc3)O2)O1 (stereo not given in full) | 0.653 | -0.388 | -0.704 | -1.13 (inactive) | 0.881 | 1.1 | 0.628 | 1.31 | 1.16 | -0.0859 | 1.24 | -0.682 | 0.753 | 0.505 | -0.166 | -0.15 | -0.223 | -0.0047 | 0.301 | 0.495 |
| COC(=O)CC=C[C@@H](C)[C@@H](C=NOC(C)CN1CCCCc2nc(C)c(C)cc21)NS(=O)(=O)c1ccc(C)cc1 (stereo not given in full) | 0.361 | -0.0704 | 0.0097 | -0.182 (inactive) | -0.129 | 0.165 | 1 | 0.437 | 0.846 | 1.15 | 0.241 | 0.0814 | 0.614 | -0.344 | -1.27 | -0.158 | 0.0144 | 0.0567 | 0.0017 | 0.363 |
| CCOC(=O)NN=C1C[C@@H](O)[C@@H](O)[C@@H]2[C@@H]3C(=O)N(c4ccc(F)cc4F)C(=O)[C@@H]3CC[C@H]12 | -0.304 | -0.349 | -0.626 | -1.43 (inactive) | 0.158 | 0.544 | 0.742 | 0.438 | 0.871 | 0.0584 | 0.108 | 1.28 | 0.42 | -0.244 | -0.212 | -0.126 | -0.289 | 0.0775 | 0.59 | 0.21 |
| C#CCCCON=C1C[C@@H](O)[C@@H](O)[C@@H]2[C@@H]3C(=O)N(CC)C(=O)[C@@H]3CC[C@H]12 | 0.581 | -0.189 | -0.267 | 0.385 (inactive) | 0.301 | -0.396 | 0.285 | -0.331 | 0.209 | -0.124 | 0.51 | -0.0718 | 0.278 | -0.0398 | -0.304 | -0.089 | -0.307 | -0.353 | 0.779 | 0.573 |
| COc1ccc(COC(=O)NN=C2C[C@@H](O)[C@@H](O)[C@@H]3[C@@H]4C(=O)N([C@@H](C)c5ccccc5)C(=O)[C@@H]4CC[C@H]23)cc1 | -0.25 | -0.121 | 1.4 | 0.445 (inactive) | -0.227 | -0.721 | -0.587 | -0.131 | -0.769 | 0.541 | -1.05 | -1.66 | -0.291 | -0.0436 | 0.073 | -0.0405 | 0.0121 | 0.314 | -0.484 | 0.471 |
